Source: PubChem BioAssay
Sampled rows, rich in hits. Any-hit rate of the full collection: about 32%.
CYP2C19 act: human CYP2C19 activators, primary screen, biochemical, luminescence | Cytochrome P450 2C19 (Homo sapiens), P33261 | activation factor at 5 µM | 96,000 tested, under 10 active | recombinant CYP2C19, luciferin-H EGE luminescence; hits give high values; 0 = fully inhibited enzyme, 1 = untreated enzyme;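 active = activation factor of at least 2 at 5 µM in the primary screen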;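 also: 0 = wells with 2.5 mM tranylcypromine and 1 = vehicle-only wells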
Target sequence (P33261 whole entry, looked up): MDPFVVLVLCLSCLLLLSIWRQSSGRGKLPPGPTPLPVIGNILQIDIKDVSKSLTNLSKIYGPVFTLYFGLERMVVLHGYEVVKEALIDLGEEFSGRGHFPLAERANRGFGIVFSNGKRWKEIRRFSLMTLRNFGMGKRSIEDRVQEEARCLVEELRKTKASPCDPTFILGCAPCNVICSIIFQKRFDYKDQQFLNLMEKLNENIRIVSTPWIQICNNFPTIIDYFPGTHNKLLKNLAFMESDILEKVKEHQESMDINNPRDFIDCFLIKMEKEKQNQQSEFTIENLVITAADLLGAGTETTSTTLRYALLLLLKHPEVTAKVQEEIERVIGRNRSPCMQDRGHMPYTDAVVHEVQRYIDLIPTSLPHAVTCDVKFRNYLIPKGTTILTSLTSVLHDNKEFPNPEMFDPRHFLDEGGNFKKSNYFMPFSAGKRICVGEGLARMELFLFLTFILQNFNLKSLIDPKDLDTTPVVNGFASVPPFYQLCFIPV
PostGolgi yeast: phenotypic screen on post-Golgi transport, primary screen. post-Golgi transport phenotypic cell assay. inhibition, % at 10 µM. 0.9% of 98,000 active;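 also: yeast cells grown in 1536-well plates; yeast grown about 18 h at 30C before absorbance read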
CYP2C19 inh: blockers of cytochrome P450 2C19 activity – biochemical, luminescence, ADME assay, primary screen | AID 778, 2007 | CYP2C19 Supersomes, luciferin-H EGE luminescence, 30 min | P33261 | inhibition, % at 5 µM | 21% of 96,000 active;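 active = CYP2C19 inhibition above a set limit at 5 µM in the primary screen, cut at about 50% in these data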;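 also: plate controls were negative control wells for no effect and 2.5 mM tranylcypromine positive control for full effect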
PostGolgi ctrl: growth inhibition of yeast control strain, primary screen, counter-screen for post-Golgi transport modulator project; efflux-deficient yeast background strain, growth absorbance A615, 16 h; inhibition, % at 10 µM; 5% of 98,000 active; AID 738, 2007
CYP2C9 inhib: blockers of cytochrome P450 2C9 activity – biochemical, luminescence, ADME assay, primary screen; 20% of 96,000 active; CYP2C9 Supersomes, luciferin-H conversion; inhibition, % at 5 µM; P11712;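 active = blocking of liver enzyme CYP2C9 beyond about 50% at 5 µM, limit read from the data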
CYP2C9 activ: human CYP2C9 activators, primary screen, biochemical, luminescence | recombinant CYP2C9, luciferin-H conversion; hits give high values; factor 1 = untreated enzyme, 0 = blocked | 1.4% of 96,000 active | Cytochrome P450 2C9 (Homo sapiens), P11712 | activation factor at 5 µM;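 active = activation factor of 2 or more for CYP2C9 at a 5 µM dose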;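 also: 0 = sulfaphenazole-blocked wells and 1 = vehicle-only wells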
Active calls of the source: *. Rule as the data show it, unless noted: active = inhibition above about 30%; inactive = the rest.

For CC(C)c1nnc(NC(=O)c2c(O)c3cccc4c3n(c2=O)CCC4)s1 the results were CYP2C19 act 0.9, PostGolgi yeast 80.4*, CYP2C19 inh 5.4, PostGolgi ctrl 59.1*, CYP2C9 inhib 62.6* and CYP2C9 activ 0.4.
CCOC(=O)c1nnn(-c2nonc2N)c1CS(=O)(=O)c1ccccc1 was read as CYP2C19 act 0.4, PostGolgi yeast 10.2, CYP2C19 inh 63.0*, PostGolgi ctrl 10.1, CYP2C9 inhib 36.8 and CYP2C9 activ 0.6.
O=C(CN1C(=O)c2cccc3cccc1c23)N1CCN(c2ccc(F)cc2)CC1 was read as CYP2C19 act 0.9, PostGolgi yeast 19.3, CYP2C19 inh 5.3, PostGolgi ctrl 10.0, CYP2C9 inhib -118.6 and CYP2C9 activ 2.2*.
`O=C(CCNS(=O)(=O)c1cccc2nsnc12)NC1CCN(Cc2ccccc2)CC1` gave CYP2C19 act 1, PostGolgi yeast 13.7, CYP2C19 inh 4.8, PostGolgi ctrl 3.2, CYP2C9 inhib 0.6 and CYP2C9 activ 1.
`O=[N+]([O-])c1cc(/C=N/O)ccc1Sc1ccccc1` gave CYP2C19 act 0.9, PostGolgi yeast 9.1, CYP2C19 inh 10.6, PostGolgi ctrl 15.5, CYP2C9 inhib 67.3* and CYP2C9 activ 0.3.
Screening CCOc1ccc2c(C)c(C)c(=O)oc2c1OCC returned CYP2C19 act 0.5, PostGolgi yeast -8.8, CYP2C19 inh 50.8*, PostGolgi ctrl 11.4, CYP2C9 inhib -152.3 and CYP2C9 activ 2.5*.
CCn1c2ccccc2c2cc(NC(=O)C(C)Oc3ccc(OC)cc3)ccc21 (stereo unspecified) was read as CYP2C19 act 0.3, PostGolgi yeast -3.8, CYP2C19 inh 69.1*, PostGolgi ctrl 18.0, CYP2C9 inhib 48.5 and CYP2C9 activ 0.5.
For COc1cc(C(=O)NCCc2cn3ccccc3n2)cc(OC)c1OC the results were CYP2C19 act 0.9, PostGolgi yeast -2.7, CYP2C19 inh 6.7, PostGolgi ctrl 7.1, CYP2C9 inhib 12.6 and CYP2C9 activ 0.9.
COc1cc(OC)c(C#N)c(S(=O)(=O)Cc2ccccc2)c1 was read as CYP2C19 act 0, PostGolgi yeast -10.6, CYP2C19 inh 96.2*, PostGolgi ctrl 6.0, CYP2C9 inhib -43.7 and CYP2C9 activ 1.4.
Screening CCOc1ccc(/C=N/n2c(SC)nnc(C(C)(C)C)c2=O)cc1 returned CYP2C19 act 0.9, PostGolgi yeast -0.2, CYP2C19 inh 9.8, PostGolgi ctrl 18.0, CYP2C9 inhib 23.5 and CYP2C9 activ 0.8.
`CCN(CC)CCCNC(=O)c1cn(CCOC)c(=O)c2c1c1ccccc1n2C` gave CYP2C19 act 1, PostGolgi yeast -11.1, CYP2C19 inh 1.3, PostGolgi ctrl 13.0, CYP2C9 inhib 4.2 and CYP2C9 activ 1.
Screening CCC(c1nnnn1Cc1ccco1)N1CCC(C(N)=O)CC1 (stereo unspecified) returned CYP2C19 act 1, PostGolgi yeast 15.3, CYP2C19 inh 2.1, PostGolgi ctrl -6.4, CYP2C9 inhib -5.4 and CYP2C9 activ 1.1.
For CC(C)Cc1nnc(NS(=O)(=O)Cc2ccccc2)s1 the results were CYP2C19 act 1, PostGolgi yeast 15.8, CYP2C19 inh 4.3, PostGolgi ctrl 4.8, CYP2C9 inhib 63.1* and CYP2C9 activ 0.4.
Cc1ccc(NC(=O)c2ccc(Cl)c(N3C(=O)C=CC3=O)c2)cc1 was read as CYP2C19 act 1, PostGolgi yeast -6.6, CYP2C19 inh -1.6, PostGolgi ctrl 3.9, CYP2C9 inhib 61.9* and CYP2C9 activ 0.4.
Screening CCC(=O)N1CCc2cc(S(=O)(=O)CCC(=O)NCCC3=CCCCC3)ccc21 returned CYP2C19 act 0.9, PostGolgi yeast -6.2, CYP2C19 inh 13.1, PostGolgi ctrl -6.2, CYP2C9 inhib 52.7* and CYP2C9 activ 0.5.
Screening COc1ccc(C2Nc3ccccc3C(=O)N2Cc2ccccc2)cc1COc1ccccn1 (stereo unspecified) returned CYP2C19 act 0.5, PostGolgi yeast 10.4, CYP2C19 inh 54.3*, PostGolgi ctrl 21.5, CYP2C9 inhib 60.8* and CYP2C9 activ 0.4.
For COc1cccc(C2/C(=C(\O)c3c(C)nc4c(C)cccn34)C(=O)C(=O)N2CCCN(C)C)c1OC (stereo unspecified) the results were CYP2C19 act 1, CYP2C19 inh -4.3, CYP2C9 inhib -1.3 and CYP2C9 activ 1.
Screening CCOc1cc2[nH]c(=O)n(Cc3ccccc3)c(=O)c2cc1OCC returned CYP2C19 act 0.9, PostGolgi yeast 5.2, CYP2C19 inh 11.1, PostGolgi ctrl -5.5, CYP2C9 inhib 1.4 and CYP2C9 activ 1.
COC(=O)c1cc(Br)c(=O)n(CCc2ccccc2)c1 was read as CYP2C19 act 0.4, PostGolgi yeast -1.1, CYP2C19 inh 61.6*, PostGolgi ctrl 7.1, CYP2C9 inhib 13.6 and CYP2C9 activ 0.9.
Screening CCOc1ccc(S(=O)(=O)N(C)c2ccc(OCC(=O)Nc3ccc4[nH]c(=O)[nH]c4c3)cc2)cc1 returned CYP2C19 act 0.6, PostGolgi yeast 12.2, CYP2C19 inh 37.9, PostGolgi ctrl -0.1, CYP2C9 inhib 77.5* and CYP2C9 activ 0.2.
For COC(=O)Cc1ccc(NC(=O)c2ccc(C)c(C)c2)cc1 the results were CYP2C19 act 0.9, PostGolgi yeast -2.5, CYP2C19 inh 7.1, PostGolgi ctrl -1.2, CYP2C9 inhib -62.2 and CYP2C9 activ 1.6.
`CCn1c(COc2ccccc2)nnc1SCC(=O)NC1CCCCC1` gave CYP2C19 act 0.9, PostGolgi yeast -0.8, CYP2C19 inh 11.3, PostGolgi ctrl -4.8, CYP2C9 inhib 20.4 and CYP2C9 activ 0.8.
For CCOC(=O)c1sc(NC(=O)CSc2nncs2)c(C(=O)OCC)c1C the results were CYP2C19 act 1, PostGolgi yeast -2.9, CYP2C19 inh 2.1, PostGolgi ctrl 12.6, CYP2C9 inhib 9.5 and CYP2C9 activ 0.9.
Screening O=C(CSc1nc(-c2ccccc2)c(-c2ccccc2)[nH]1)N1CCN(S(=O)(=O)c2ccccc2)CC1 returned CYP2C19 act 0.1, PostGolgi yeast -0.5, CYP2C19 inh 86.4*, PostGolgi ctrl 3.5, CYP2C9 inhib 79.8* and CYP2C9 activ 0.2.
For COc1ccc(NC(=O)CNS(=O)(=O)c2ccccc2)cc1Cl the results were CYP2C19 act 0.4, PostGolgi yeast 17.8, CYP2C19 inh 63.4*, PostGolgi ctrl 0.6, CYP2C9 inhib -59.9 and CYP2C9 activ 1.6.
Screening COc1ccc(OC)c(C(=O)CSc2nnc(-c3cccs3)n2C)c1 returned CYP2C19 act 0, PostGolgi yeast -3.5, CYP2C19 inh 97.3*, PostGolgi ctrl -0.9, CYP2C9 inhib 31.9 and CYP2C9 activ 0.7.
